These results are taken from PubChem BioAssay.

Activity calls are given as the source filed them.

Experiment [1] in a line: compound effects on lung adenocarcinoma cell viability – A549, calcein-AM fluorescence, 48 h, basal, profiling panel (AID 1162). The conditions noted are these: higher = more signal.
Experiment [2] is described as follows: compound effects on differentiated 3T3-L1 adipocyte viability – cell-based, 3T3-L1 adipocytes, calcein-AM fluorescence, 48 h, basal, profiling panel (AID 1163). To be noted: 3T3-L1 adipocytes viability, higher = more signal.
A short description of experiment [3]: compound effects on hepatocellular carcinoma cell viability – HepG2, calcein-AM fluorescence, 48 h, basal, profiling panel (AID 1164). The conditions noted are these: higher = more signal.
Experiment [4] can be described thus: compound effects on multiple myeloma cell viability – MM1S, calcein-AM fluorescence, 48 h, basal, profiling panel (AID 1165).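 Note: viability of MM1S multiple myeloma cells under basal unstimulated conditions.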 To be noted: higher = more signal.
Experiment [5] is described as follows: calcein-AM signal in unstimulated myeloma cells – cell-based, calcein-AM fluorescence, 48 h, PK04 Diversity Set, profiling panel (AID 1166).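 Note: cells grown under basal conditions without added stimulus.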 The conditions noted are these: RPMI8226 myeloma viability, higher = more signal.
A short description of experiment [6]: JC-1 mitochondrial signal, unstimulated HepG2 cells – cell-based, JC-1 fluorescence, 24 h, 100 nL compound, profiling panel (AID 1167). The conditions noted are these: HepG2 mitochondrial potential, higher = more signal.
Experiment [7] is described as follows: JC-1 mitochondrial signal, unstimulated adipocytes – cell-based, JC-1 fluorescence, 3T3-L1 adipocytes, 24 h, 100 nL compound, profiling panel (AID 1168). The conditions noted are these: JC-1 mitochondrial fluorescence, higher = more signal, called active from +8 up or from −8 down.
Experiment [8] can be described thus: JC-1 mitochondrial signal, unstimulated myeloma cells – cell-based, JC-1 fluorescence, RPMI8226, 24 h, 100 nL compound, profiling panel (AID 1169). To be noted: JC-1 mitochondrial potential fluorescence, higher = more signal.
Experiment [9] can be described thus: JC-1 mitochondrial signal, unstimulated MM1S myeloma – cell-based, JC-1 fluorescence, 24 h, 100 nL compound, profiling panel (AID 1170). The conditions noted are these: MM1S mitochondrial potential, higher = more signal.
Experiment [10] is described as follows: resazurin metabolic signal in A549 cells – cell-based, resazurin fluorescence, 24 h, PK04 Diversity Set, profiling panel (AID 1171). The conditions noted are these: A549 viability, higher = more signal, called active from +8 up or from −8 down.
Note: test concentration not given here.

`C=CCN(Cc1ccccc1)C(=O)C(c1cccs1)N(CCOCCO)C(=O)/C=C\C(=O)O` (stereo not given): the z-score in experiment [1] is 0.902; in [2], 0.345; in [3] it was 0.849; in experiment [4], 1.62; in [5], 1; in experiment [6], -0.138. Besides, the z-score is 0.0415 (inactive) in experiment [7], 0.158 in [8], -1.37 in experiment [9] and -0.221 (inactive) in [10].

Regarding `C=CCOC(=O)[C@H]1[C@@H]2C(=O)O[C@@H](c3ccccc3)[C@@H](c3ccccc3)N2[C@@H](c2ccc(OCCOC(=O)[C@H]3C[C@H]4C(=O)N5CCC[C@H]5C(=O)N4[C@H]3c3ccc(O)cc3)cc2)[C@]12C(=O)Nc1ccc(I)cc12`, the z-score in experiment [1] is 0.321; in [2] it was 1.47; in experiment [3], -0.167; in [4], -0.484; in experiment [5], -0.231; in [6], -0.518. Moreover, the z-score in experiment [7] was -0.32 (inactive); in experiment [8], -0.00574; in experiment [9], -0.286; in experiment [10], -1.16 (inactive).

Consider `COC(=O)c1c(CC[C@@H](CO)NC(=O)N[C@H](Cn2cc(Cc3ccccc3)nn2)C(C)C)oc(C(C)=O)c1C(=O)OC`, for which the z-score is -0.138 in experiment [1]; 1.62 in experiment [2]; 0.141 in experiment [3]; 0.486 in experiment [4]; -0.298 in [5]; -0.0757 in experiment [6]. Also, the z-score in [7] is 1.58 (inactive); in experiment [8], 0.4; in [9], 0.492; in [10], -0.896 (inactive).

As to `C=CCOC(=O)[C@H]1[C@@H]2C(=O)O[C@@H](c3ccccc3)[C@@H](c3ccccc3)N2[C@@H](c2ccc(OCCOC(=O)[C@@H]3C[C@@H]4C(=O)N[C@@H](CCCCN(C)C)C(=O)N4[C@@H]3c3ccc(O)cc3)cc2)[C@]12C(=O)Nc1ccc(I)cc12`, the z-score in experiment [1] was -0.508; in experiment [2], -0.523; in experiment [3] it was -0.222; in experiment [4], -0.397; in experiment [5], -0.449; in [6], -1.65. Further, the z-score in experiment [7] is 0.832 (inactive); in experiment [8], -0.7; in experiment [9], -1.6; in [10], 0.183 (inactive).

Take `COc1cc2c(cc1O)C(C1CC1)N(Cc1cc3c(cc1Br)OCO3)CC2` (stereo not given): the z-score was -3.4 in experiment [1]; -0.204 in experiment [2]; -3.79 in [3]; -3.15 in [4]; -4.48 in [5]; -1.85 in experiment [6]. The z-score in experiment [7] was -0.457 (inactive); in experiment [8], -0.472; in experiment [9], -2.08; in [10], -4.06 (inactive).

With `[N-]=[N+]=NCc1ccccc1[C@@H]1OC(c2ccc(OCCCO)cc2)=N[C@]1(CCS(=O)(=O)c1ccccc1)C(=O)NCCN1CCOCC1`, the z-score is 1.68 in experiment [1]; -0.0282 in [2]; 1.61 in experiment [3]; 0.377 in [4]; 0.501 in experiment [5]; 0.374 in [6]. Moreover, the z-score in experiment [7] is 0.995 (inactive); in [8] it was 0.127; in [9], -0.806; in experiment [10], -0.597 (inactive).

Take `O=C1c2ccccc2[C@@]2(Cc3ccccc3N(CCN3CCOCC3)C2=O)[C@H](c2ccc(CO)cc2)N1Cc1ccccc1`: the z-score in [1] is 0.668; in experiment [2], -0.238; in experiment [3], 0.402; in experiment [4], 0.0855; in [5], 0.66; in [6] it was 0.761. Further, the z-score in experiment [7] was 0.734 (inactive); in experiment [8], -0.605; in experiment [9], -0.253; in [10], -0.273 (inactive).

As for `COCCOC(=O)N1C(=O)[C@@]2(c3ccccc31)[C@H](c1ccccc1OCCO)N1[C@H](c3ccccc3)[C@H](c3ccccc3)OC(=O)[C@H]1[C@@H]2C(=O)Nc1nc2ccccc2s1`, the z-score in [1] is -0.331; in experiment [2] it was 0.0264; in experiment [3] it was -0.271; in experiment [4] it was -1.39; in experiment [5] it was -1.54; in [6], -1.51. Also, the z-score in experiment [7] is 1.79 (inactive); in experiment [8] it was -1.01; in experiment [9], -1.33; in [10], -1.02 (inactive).

Turning to `C=CC[C@@]1(C(=O)N(C)C)N=C(c2ccc(OCCCO)cc2)O[C@@H]1c1ccccc1N=[N+]=[N-]`, the z-score is 0.459 in experiment [1]; -0.423 in experiment [2]; 0.571 in experiment [3]; -0.761 in experiment [4]; -1.51 in experiment [5]; -0.328 in experiment [6]. Also, the z-score in experiment [7] is 1.04 (inactive); in [8], -0.874; in experiment [9], -1.31; in [10] it was -1.48 (inactive).

In the case of `CCCC=C(CCC)[C@@H](NS(=O)(=O)c1cccs1)c1ccc(C(=O)OC)cc1`, the z-score is -3.9 in experiment [1]; 0.532 in [2]; -5.36 in experiment [3]; -3.33 in [4]; -4.74 in experiment [5]; -4.43 in [6]. Further, the z-score in [7] was 1.24 (inactive); in experiment [8] it was -0.819; in [9] it was -2.8; in experiment [10], 4.56 (inactive).

In the case of `CN1C(=O)C2C=CC(C(O)c3ccc(I)cc3)N(N3CCCCC3)C2C1=O` (stereo not given), the z-score is -0.481 in experiment [1]; -0.111 in experiment [2]; -0.619 in [3]; -3.7 in experiment [4]; -0.955 in experiment [5]; -0.62 in experiment [6]. Moreover, the z-score was -0.435 (inactive) in experiment [7], -0.484 in [8], -0.624 in experiment [9] and -0.799 (inactive) in [10].

As to `CN(C)C(=O)[C@]1(Cc2ccccc2N=[N+]=[N-])N=C(c2ccc(OCCCO)cc2)O[C@@H]1c1ccccc1`, the z-score was -0.54 in [1]; -0.958 in [2]; 0.351 in experiment [3]; -1.02 in experiment [4]; -2.57 in experiment [5]; 0.397 in experiment [6]. The z-score in [7] is 0.6 (inactive); in experiment [8], -1.1; in experiment [9], -1.27; in [10], -0.32 (inactive).

In the case of `OC([C@@H]1CC(c2ccccc2)=NO1)[C@H]1CC(c2ccccc2)=NO1` (stereo not given in full), the z-score is 1.51 in experiment [1]; 0.222 in experiment [2]; 1.59 in [3]; 0.703 in experiment [4]; -0.132 in [5]; 1.05 in experiment [6]. Also, the z-score was 0.635 (inactive) in [7], -0.847 in experiment [8], 0.439 in experiment [9] and 1.04 (inactive) in experiment [10].

As for `C=CC[C@]1(C(=O)NCCCOC)N=C(c2ccc(OCCCO)cc2)O[C@H]1c1ccccc1N=[N+]=[N-]`, the z-score in [1] was -0.707; in experiment [2] it was 0.346; in experiment [3], 0.0592; in experiment [4], -1.78; in experiment [5], -1.47; in experiment [6] it was 0.111. Further, the z-score in experiment [7] was 1.06 (inactive); in experiment [8], -0.68; in experiment [9], -0.114; in experiment [10] it was 0.393 (inactive).

As to `CC(=O)NCCCC[C@@H]1NC(=O)[C@@H]2C[C@H](C(=O)NCCCCCCNC(=O)CS)[C@H](c3cccc(OCCO)c3)N2C1=O`, the z-score in experiment [1] was 0.0596; in [2] it was -0.834; in [3], 0.282; in [4], 0.211; in experiment [5] it was 0.132; in [6] it was -0.387. Besides, the z-score in [7] is 0.0104 (inactive); in experiment [8], -0.811; in experiment [9], -0.333; in [10], -0.435 (inactive).

On to `CC(C)C[C@@H]1NC(=O)[C@@H]2C[C@H](C(=O)NCCCCCN)[C@H](c3cccc(OCCO)c3)N2C1=O`, for which the z-score is 0.938 in experiment [1]; 0.624 in experiment [2]; 1.89 in experiment [3]; 0.767 in experiment [4]; 1.26 in experiment [5]; 1.75 in experiment [6]. Moreover, the z-score in experiment [7] was 0.00134 (inactive); in experiment [8], -0.71; in experiment [9], -0.495; in experiment [10], -0.217 (inactive).
